Assay: resazurin metabolic signal in HepG2 cells – cell-based, resazurin fluorescence, 24 h, PK04 Diversity Set, profiling panel (AID 1172); also: test concentration not given here
Settings: HepG2 viability, higher = more signal
`CC(C)c1ccc(NN2C(C(O)c3ccc4c(c3)OCO4)C=CC3C(=O)N(c4ccccc4)C(=O)C32)cc1` (stereo not drawn) showed a z-score of -1.13. `CN1C(=O)[C@@]2(CCC(=O)OC(C)(C)C)N=C(c3ccc(OCCCO)cc3)O[C@H]2c2ccccc21` gave a z-score of 0.761. For `COC(=O)[C@@]1(Cc2ccc(F)cc2)[C@@H]2C(=CC(=O)[C@H]2CC(=O)C(=O)N(C)C)CN1C(=O)c1ccccc1`, the z-score was -1.46. In the case of `O=C(CS)NCCCCCNC(=O)[C@H]1C[C@H]2C(=O)N3CCC[C@H]3C(=O)N2[C@H]1c1cccc(OCCO)c1`, the z-score is reported as 0.0716. With `C=CCOC(=O)[C@H]1[C@@H]2C(=O)O[C@@H](c3ccccc3)[C@@H](c3ccccc3)N2[C@@H](c2ccc(OCCOC(=O)[C@H]3C[C@H]4C(=O)N[C@@H](Cc5ccccc5)C(=O)N4[C@H]3c3ccc(O)cc3)cc2)[C@]12C(=O)Nc1ccccc12` the z-score was 0.696. Compound `COc1ccc([Si](C)(C)[C@@H]2[C@@H](CCO)O[C@]3(C(=O)N(Cc4ccc(NC(C)=O)cc4)c4ccccc43)[C@H]2C)cc1` has a z-score of -2.52. For `CCCCCN1CC=CC23O[C@@H]4C=CCOC(=O)[C@@H]4[C@H]2C(=O)N(CCCCCCO)[C@@H]3C1=O` (stereo partly drawn), the z-score was 0.547. Compound `COC(=O)C1(C)C=C2C(=C(c3ccccc3)C(=O)C2C)CN1` (stereo not drawn) has a z-score of -1.44. `CC(C)N1CC=CC23O[C@@H]4C=CCCOC(=O)C4[C@H]2C(=O)N(CCCCCCO)[C@@H]3C1=O` (stereo partly drawn) showed a z-score of 0.973. Compound `COc1ccc([Si](C)(C)[C@H]2[C@H](CCO)O[C@@]3(C(=O)N(Cc4cccc(NC(=O)[C@H](C)O)c4)c4ccccc43)[C@@H]2C)cc1` has a z-score of -5.76. With `COc1ccc(CCNC(=O)[C@@H]2c3ccccc3C(=O)N(c3ccc(C)cn3)[C@H]2c2ccc(CO)cc2)cc1` the z-score was 0.594. Compound `C=CCNC(=O)[C@H]1[C@@H]2C(=O)O[C@@H](c3ccccc3)[C@@H](c3ccccc3)N2[C@@H](c2ccc(O)cc2)[C@]12C(=O)N(C(=O)OCCOC)c1ccc(C#CC3=CCCCC3)cc12` has a z-score of 0.467. In the case of `[N-]=[N+]=NCc1ccccc1[C@@H]1OC(c2ccc(OCCCO)cc2)=N[C@]1(Cc1ccccc1)C(=O)N1CCOCC1`, the z-score is reported as -0.85. With `CC(C)C[C@@H]1NC(=O)[C@H]2C[C@@H](C(=O)NCCCCCCN(C)C)[C@@H](c3cccc(OCCO)c3)N2C1=O` the z-score was -0.233. Work on `C=C(/C(=C/C[C@@H](OC(=O)c1ccncc1)c1ccc(OCCO)cc1)c1cnc2ccccc2c1)C(C)C` yielded a z-score of 0.384. `CS(=O)(=O)CCOC(=O)C1=CC(CCCO)=CC(c2cccs2)N(Cc2cccc(OC(F)(F)F)c2)C=C1C(=O)OCCS(C)(=O)=O` (stereo not drawn) showed a z-score of -0.746. `COCCCNC(=O)[C@]1(CCC(=O)OC(C)(C)C)N=C(c2ccc(OCCCO)cc2)O[C@@H]1c1ccccc1N=[N+]=[N-]` gave a z-score of 1.18. With `Cc1ccc(C2CC=C(C(=O)O)CN2S(=O)(=O)c2ccc(C)cc2)cc1` (stereo not drawn) the z-score was -0.719. Work on `O=C1O[C@@H](c2ccccc2)[C@@H](c2ccccc2)N2[C@@H](c3ccc(OCCO)cc3)[C@]3(C(=O)Nc4ccccc43)[C@@H](C(=O)N3CCN(c4ncccn4)CC3)[C@H]12` yielded a z-score of -0.18. With `COCCOC(=O)N1C(=O)[C@@]2(c3cc(C#CCNC(N)=O)ccc31)[C@H](c1ccccc1OCCO)N1[C@H](c3ccccc3)[C@H](c3ccccc3)OC(=O)[C@H]1[C@@H]2C(=O)N1CCN(c2ncccn2)CC1` the z-score was -0.0783. In the case of `COCCOC(=O)N1C(=O)[C@@]2(c3cc(C#Cc4ccc(OC)cc4)ccc31)[C@H](C(=O)N1CCN(c3ncccn3)CC1)[C@H]1C(=O)O[C@H](c3ccccc3)[C@H](c3ccccc3)N1[C@@H]2c1ccc(OCCO)cc1`, the z-score is reported as 0.254. For `CN(C)CCCNC(=O)[C@@H]1c2ccccc2C(=O)N(Cc2cc(F)cc(C(F)(F)F)c2)[C@H]1c1ccc(CO)cc1`, the z-score was 0.0356. In the case of `CCCNC(=O)[C@@H]1c2ccccc2C(=O)N(c2ccc(C)cn2)[C@H]1c1ccc(CO)cc1`, the z-score is reported as 0.306. For `CN1C(=O)C2C=CC(C(O)c3ccc(I)cc3)N(NC(=O)OC(C)(C)C)C2C1=O` (stereo not drawn), the z-score was -1.11. Compound `COC(=O)c1c(CC[C@@H](CO)NC(=O)N[C@H](Cc2ccccc2)Cn2cc(-c3ccccc3N)nn2)oc(C(C)=O)c1C(=O)OC` has a z-score of -0.601. With `CCCC=C(CCC)[C@@H](NC(=O)c1ccc(-c2ccccc2)cc1)c1ccc(C(=O)OC)cc1` the z-score was 0.664. `COCC(=C=CC[C@@H](O)c1ccccc1OCCO)CCO` gave a z-score of 0.721. Work on `CC1CC/C=C\[C@H]2OC34C=CCN(C(C)C)C(=O)[C@H]3N(CCCO)C(=O)[C@@H]4C2C(=O)O1` (stereo partly drawn) yielded a z-score of 0.49.
